Where a name gives a salt, the structure may show the parent alone.
Assays:
Details in all cases: incubation time: 27 h, anaerobic, 37 °C;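 for the amine columns active = adjusted P below 0.05 in both replicates with a change the same way and a mean fold change under 0.8 or over 1.25; inactive = the rest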
[1] = test system: Clostridium sporogenes DSM 1664; assay: growth (OD595) fold change vs plate DMSO controls (fold change (ratio)); higher = more growth
How it was run: (§1)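 Shaken 96-well cultures in mGAM, grown anaerobically for 27 h at 37 °C, were read at 595 nm. OD came from blank-subtracted readings, corrected for background with 20 µM compound solutions in water and scaled by a calibration factor of 5. Growth is the fold change versus the plate's median DMSO control. Values average 2 biological replicates, and any fold change above 1.5 is NA.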

Escherichia coli IAI1 [2] = assay: as above
How it was run: as §1

[3] = test system: Klebsiella aerogenes DSM 30053; assay: as above
How it was run: as §1

[4] = test system: Ruminococcus gnavus DSM 108212; assay: as above
How it was run: as §1

[5] = test system: Klebsiella aerogenes DSM 30053; assay: fold change of Histamine concentration vs plate DMSO controls (fold change (ratio)); higher = more amine produced, active = hit call of the paper (significant change in both replicates, either direction)
How it was run: (§2)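 Extracts of whole anaerobic mGAM cultures were analysed for amines by LC–triple-quadrupole MS with dynamic MRM and external calibration curves, with drift corrected within batch. Four gut strains were grown at 37 °C for 27 h in 80 µL wells with compounds at 20 µM final, sweeteners at 50 µM final. Each value expresses fold change over plate DMSO controls. The average of 2 biological replicates is shown.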

[6] = test system: Clostridium sporogenes DSM 1664; assay: fold change of Tryptamine concentration vs plate DMSO controls (fold change (ratio)); higher = more amine produced, active = hit call of the paper (significant change in both replicates, either direction)
How it was run: as §2

[7] = test system: Ruminococcus gnavus DSM 108212; assay: as above
How it was run: as §2

Escherichia coli IAI1 [8] = assay: fold change of Putrescine concentration vs plate DMSO controls (fold change (ratio)); higher = more amine produced, active = hit call of the paper (significant change in both replicates, either direction)
How it was run: as §2

[9] = test system: Klebsiella aerogenes DSM 30053; assay: as above
How it was run: as §2

Escherichia coli IAI1 [10] = assay: fold change of Cadaverine concentration vs plate DMSO controls (fold change (ratio)); higher = more amine produced, active = hit call of the paper (significant change in both replicates, either direction)
How it was run: as §2

[11] = test system: Klebsiella aerogenes DSM 30053; assay: as above
How it was run: as §2

[12] = test system: Ruminococcus gnavus DSM 108212; assay: fold change of 2-Phenylethylamine concentration vs plate DMSO controls (fold change (ratio)); higher = more amine produced, active = hit call of the paper (significant change in both replicates, either direction)
How it was run: as §2

Compound	growth [1]	growth (Escherichia coli IAI1 [2])	growth [3]	growth [4]	fold change of Histamine concentration [5]	fold change of Tryptamine concentration [6]	fold change of Tryptamine concentration [7]	fold change of Putrescine concentration (Escherichia coli IAI1 [8])	fold change of Putrescine concentration [9]	fold change of Cadaverine concentration (Escherichia coli IAI1 [10])	fold change of Cadaverine concentration [11]	fold change of 2-Phenylethylamine concentration [12]
C#C[C@]1(OC(C)=O)CC[C@H]2[C@@H]3CCC4=C[C@@H](OC(C)=O)CC[C@@H]4[C@H]3CC[C@@]21C [Ethynodiol diacetate] (20 µM)	0.766	0.814	1.02	1.14	0.897 (inactive)	0.966 (inactive)	1.01 (inactive)	0.894 (inactive)	1 (inactive)	1.09 (inactive)	1.02 (inactive)	1.02 (inactive)
O=C(O)CNC(=O)c1ccccc1 [Hippuric acid] (20 µM)	1.12	1.02	1.02	1.05	1.03 (inactive)	1.05 (inactive)	1.08 (inactive)	0.979 (inactive)	0.997 (inactive)	0.94 (inactive)	1.01 (inactive)	1.09 (inactive)
C[C@H]1O[C@H](O[C@H]2[C@H](O)[C@@H](O)[C@@H](O[C@@H]([C@H](O)[C@@H](O)C=O)[C@H](O)CO)O[C@@H]2CO)[C@H](O)[C@@H](O)[C@@H]1N[C@H]1C=C(CO)[C@@H](O)[C@H](O)[C@H]1O [Acarbose] (20 µM)	0.918	1.03	1.04	1.05	1.15 (inactive)	1.02 (inactive)	0.997 (inactive)	0.948 (inactive)	1.07 (inactive)	1.12 (inactive)	0.996 (inactive)	0.978 (inactive)
NC[C@@H]1O[C@H](O[C@H]2[C@@H](O)[C@H](O[C@@H]3[C@@H](O)[C@H](N)C[C@H](N)[C@H]3O[C@H]3O[C@H](CO)[C@@H](O)[C@H](O)[C@H]3N)O[C@@H]2CO)[C@H](N)[C@@H](O)[C@@H]1O [Paromomycin sulfate] (20 µM)	1.06	0.996	0.975	0.984	0.994 (inactive)	1.03 (inactive)	0.999 (inactive)	1.01 (inactive)	1 (inactive)	0.972 (inactive)	0.981 (inactive)	0.987 (inactive)
Nc1nc(O)c2ncn(CCC(CO)CO)c2n1 [Penciclovir] (20 µM)	1.11	1.12	1.06	1.14	0.824 (inactive)	1.07 (inactive)	1.08 (inactive)	1.08 (inactive)	0.962 (inactive)	0.996 (inactive)	1.02 (inactive)	1.12 (inactive)
NS(=O)(=O)c1cc2c(cc1C(F)(F)F)NC(Cc1ccccc1)NS2(=O)=O (centres undefined) [Bendroflumethiazide] (20 µM)	0.897	1.01	1.06	1.05	0.915 (inactive)	0.993 (inactive)	0.993 (inactive)	0.977 (inactive)	0.971 (inactive)	0.959 (inactive)	1 (inactive)	0.957 (inactive)
CC(C(=O)O)c1ccc2c(c1)CC(=O)c1ccccc1S2 (centres undefined) [Zaltoprofen] (20 µM)	0.876	0.998	0.985	0.873	1.1 (inactive)	1.01 (inactive)	1.12 (inactive)	1.01 (inactive)	1.04 (inactive)	0.931 (inactive)	1.05 (inactive)	1.33 (inactive)
COc1cc2ncnc(Nc3ccc(F)c(Cl)c3)c2cc1OCCCN1CCOCC1 [Gefitinib] (20 µM)	1.1	1.04	0.991	1.18	0.983 (inactive)	1.06 (inactive)	0.993 (inactive)	1.14 (inactive)	0.997 (inactive)	1.02 (inactive)	1.02 (inactive)	1.1 (inactive)
COc1ccc(-c2ccc3cc(C(=O)O)ccc3c2)cc1C12CC3CC(CC(C3)C1)C2 [Adapalene] (20 µM)	0.829	1	1.04	1.18	1.02 (inactive)	0.96 (inactive)	1.04 (inactive)	1.02 (inactive)	1 (inactive)	1.02 (inactive)	0.994 (inactive)	1.06 (inactive)
CCN(CC)CCOC(=O)c1ccc(N)cc1 [Procaine hydrochloride] (20 µM)	0.834	1.24	1.08	1.23	0.974 (inactive)	1.04 (inactive)	1.04 (inactive)	1.16 (inactive)	1.03 (inactive)	0.979 (inactive)	1.01 (inactive)	0.992 (inactive)
CCOc1cc(CC(=O)N[C@@H](CC(C)C)c2ccccc2N2CCCCC2)ccc1C(=O)O [Repaglinide] (20 µM)	1.11	1.2	0.993	0.81	0.982 (inactive)	1.18 (inactive)	1.09 (inactive)	1.14 (inactive)	0.966 (inactive)	1.01 (inactive)	1.03 (inactive)	1.13 (inactive)
NS(=O)(=O)c1cc2c(cc1Cl)NCNS2(=O)=O [Hydrochlorothiazide] (20 µM)	0.895	1.06	0.998	1.03	1.06 (inactive)	0.949 (inactive)	1.11 (inactive)	1.04 (inactive)	1 (inactive)	0.915 (inactive)	1.11 (inactive)	1.27 (active)
COc1ccccc1N1CCN(CC(O)COc2cccc3ccccc23)CC1 (centres undefined) [Naftopidil dihydrochloride] (20 µM)	1.11	0.99	1.17	0.961	0.884 (inactive)	1.02 (inactive)	0.888 (inactive)	0.981 (inactive)	1.01 (inactive)	1.06 (inactive)	1.02 (inactive)	0.963 (inactive)
Cc1ncc(C[n+]2csc(CCO)c2C)c(N)n1 [Thiamine hydrochloride] (20 µM)	0.972	0.961	1.01	1.14	0.968 (inactive)	1.06 (inactive)	0.914 (inactive)	1.01 (inactive)	0.998 (inactive)	1.01 (inactive)	1.01 (inactive)	0.868 (inactive)
CCCc1nc(C)c2c(=O)nc(-c3cc(S(=O)(=O)N4CCN(CC)CC4)ccc3OCC)[nH]n12 [Vardenafil] (20 µM)	1.15	0.975	1.01	1.27	1.03 (inactive)	0.992 (inactive)	1.05 (inactive)	1.01 (inactive)	1.01 (inactive)	1.02 (inactive)	1.01 (inactive)	1.07 (inactive)
OCCOCCN1CCN(C(c2ccccc2)c2ccc(Cl)cc2)CC1 (centres undefined) [Hydroxyzine dihydrochloride] (20 µM)	1.07	1.01	1.05	0.906	0.909 (inactive)	1.01 (inactive)	1.02 (inactive)	0.98 (inactive)	0.966 (inactive)	0.968 (inactive)	1.02 (inactive)	1.06 (inactive)
CC(C)(C)c1ccc(C(O)CCCN2CCC(C(O)(c3ccccc3)c3ccccc3)CC2)cc1 (centres undefined) [Terfenadine] (20 µM)	1.21	1	1.09	1.21	0.886 (inactive)	1.06 (inactive)	0.754 (active)	1 (inactive)	0.97 (inactive)	1.05 (inactive)	1.01 (inactive)	0.815 (inactive)
CC(=O)OC(C)C[N+](C)(C)C (centres undefined) [Methacholine chloride] (20 µM)	0.962	1.02	0.965	0.97	0.992 (inactive)	1.01 (inactive)	1.06 (inactive)	1.09 (inactive)	1 (inactive)	0.985 (inactive)	0.989 (inactive)	1.08 (inactive)
CN1CCc2cccc3c2[C@H]1Cc1ccc(O)c(O)c1-3 [R(-) Apomorphine hydrochloride hemihydrate] (20 µM)	1.05	1.03	1.05	1.17	1.02 (inactive)	0.988 (inactive)	0.997 (inactive)	0.98 (inactive)	0.978 (inactive)	1.04 (inactive)	0.992 (inactive)	1.01 (inactive)
CC(=O)N(O)CCCCCNC(=O)CCC(=O)N(O)CCCCCNC(=O)CCC(=O)N(O)CCCCCN [Deferoxamine mesylate] (20 µM)	0.934	0.997	0.996	1.06	0.926 (inactive)	1.04 (inactive)	1.18 (inactive)	0.952 (inactive)	0.951 (inactive)	0.996 (inactive)	1.03 (inactive)	1.29 (inactive)
NS(=O)(=O)Cc1noc2ccccc12 [Zonisamide] (20 µM)	0.883	1.01	0.994	1.01	1.02 (inactive)	1.07 (inactive)	0.863 (inactive)	1.07 (inactive)	1.01 (inactive)	1.05 (inactive)	1 (inactive)	0.806 (inactive)
C[C@@H]1C[C@H]2[C@@H]3C[C@H](F)C4=CC(=O)C=C[C@]4(C)[C@@]3(F)[C@@H](O)C[C@]2(C)[C@@]1(O)C(=O)CO [Flumethasone] (20 µM)	1.02	1	1.01	1.2	0.997 (inactive)	0.979 (inactive)	1.01 (inactive)	0.991 (inactive)	0.989 (inactive)	1.04 (inactive)	0.991 (inactive)	0.972 (inactive)
